# Results taken from PubChem BioAssay AID1117291 (Broad Institute, 2014).
# Measured potencies and affinities stand elsewhere. Records with an inconclusive call do not appear. The source made the active and inactive calls.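 The calls were made as follows: active = compound whose fitted half-maximal potency lies at or below double its highest tested dose in every test; inconclusive = tests disagree, or a flat partial loss, or a poor fit; inactive = every test inactive.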
# Assay: HepG2 cell cytotoxicity, dose response, cytotoxicity control, CellTiter-Glo luminescence, dry powder, set 20 (AID 1117291)
# Conditions: HepG2 viability, CellTiter-Glo ATP luminescence, 72 h; series mostly up to 26 µM; activity change, negative = cytotoxicity: at the top concentration
row,SMILES,"activity change, negative = cytotoxicity"
1,COc1ccc(C2=NN(c3ccc(C(=O)O)cc3)C(c3ccc(OC)c(OC)c3)C2)cc1 (stereo unspecified),-15.3% (inactive)
2,Cc1ccc(NC(=O)NC2(C(=O)N3CCN(c4ccccc4)CC3)CCCCC2)cc1,0.039% (inactive)
3,O=S(=O)(Nc1cc(C(F)(F)F)ccc1N1CCCCC1)c1ccc(-c2ccccc2)cc1,-11.2% (inactive)
4,O=S(=O)(Nc1cc(C(F)(F)F)ccc1N1CCCCC1)c1ccc(F)cc1,-27.5% (inactive)
5,O=C(Nc1cc(C(F)(F)F)ccc1N1CCCCC1)c1ccc(S(=O)(=O)O)cc1,2.79% (inactive)
6,CC(=O)N1CCN(C(=O)C2(NC(=O)Nc3ccccc3)CCCC2)CC1,5% (inactive)
